The text below walks through data of PubChem BioAssay.

Test [1] is described as follows: P. berghei load reduction in hepatocytes – cell-based, HepG2, luciferase luminescence, HepG2 viability, primary screen (AID 624349; in the data active = parasite load remaining mostly below about 12%, no sharp cut-off; inactive = mostly above about 10%;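 also: 100% = mean of DMSO negative control wells on the same plate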). The note with it: P. berghei liver stage in HepG2, luciferase luminescence, concentration not given here; parasite load remaining: stronger effect = lower value; viability: measured here: HepG2 viability without parasites.
The nature of test [2]: signal quenchers or enhancers, Cy5 substrate/SSB – biochemical, NIH Clinical Collection, E. coli SSB, artefact control for HCV NS3 helicase inhibitor project (AID 743268; call rule not given here). The following applies: Cy5-oligo bound E. coli SSB, fluorescence interference.
In test [3] the test system is Hepatitis C virus NS3 helicase. Briefly: blockers of NS3h binding to DNA – biochemical, fluorescence polarization, NIH Clinical Collection, primary screen (AID 743270; call rule not given here). The following applies: NS3 helicase binding to Cy5-dT15 DNA, stronger effect = higher value, concentration not given here. (In general: Fluorescence polarisation rises when a labelled molecule tumbles more slowly, as on binding a larger partner.)

Test [4] has as its target Single-stranded DNA-binding protein (Escherichia coli (strain K12)) (UniProt P0AGE0). Briefly: SSB-ssDNA binding inhibitors – biochemical, fluorescence polarization, NIH Clinical Collection, counter-screen for HCV NS3 helicase inhibitor project (AID 743271; in the data active = inhibition above about 28%). The note with it: E. coli SSB-DNA binding, stronger effect = higher value, concentration not given here.
The nature of test [5]: compounds distorting NS3 helicase fluorescence signal – biochemical, NIH Clinical Collection, artefact control for HCV NS3 helicase inhibitor project (AID 743272; call rule not given here;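 also: HCV NS3 helicase with a Cy5 labelled single stranded DNA probe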). The note with it: fluorescence interference counterscreen, HCV NS3 helicase assay; stronger effect = lower value.
For test [6], the target named is 6-phosphogluconate dehydrogenase, decarboxylating (Homo sapiens) (UniProt P52209). Briefly: inhibition of human phosphogluconate dehydrogenase – biochemical, recombinant enzyme, NADPH absorbance, primary screen (AID 1159550;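 active = at least 20% inhibition of 6-phosphogluconate dehydrogenase activity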). The following applies: recombinant 6PGD, NADPH absorbance 341 nm; at 10 µM; stronger effect = higher value.
Chain of 6-phosphogluconate dehydrogenase, decarboxylating (Homo sapiens) (P52209 whole entry, looked up): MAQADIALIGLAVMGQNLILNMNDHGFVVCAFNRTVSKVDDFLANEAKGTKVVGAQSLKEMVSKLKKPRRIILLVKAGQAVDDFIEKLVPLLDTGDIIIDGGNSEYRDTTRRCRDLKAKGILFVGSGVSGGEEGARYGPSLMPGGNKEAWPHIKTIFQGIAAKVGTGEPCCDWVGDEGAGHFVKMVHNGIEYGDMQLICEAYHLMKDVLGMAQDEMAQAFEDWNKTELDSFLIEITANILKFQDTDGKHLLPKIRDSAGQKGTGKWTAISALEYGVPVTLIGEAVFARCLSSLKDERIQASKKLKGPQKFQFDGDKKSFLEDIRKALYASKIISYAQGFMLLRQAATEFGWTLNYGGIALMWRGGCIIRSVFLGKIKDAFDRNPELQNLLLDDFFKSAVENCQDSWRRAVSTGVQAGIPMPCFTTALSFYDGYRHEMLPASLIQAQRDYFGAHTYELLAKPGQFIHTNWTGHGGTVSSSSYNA
Test [7] can be described thus: modulation of C. elegans fzo-1 (AID 1259413; call rule not given here;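 also: fzo-1 mutant C. elegans worms in liquid wells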). The following applies: C. elegans fzo-1 modulator screen, mean read-out; stronger effect = higher value.
The nature of test [8]: viability loss with induced miR-34 in A549 – imaging, A549 dox-inducible miR-34, nuclei and caspase counts, primary screen (AID 1347080;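 active = compounds whose cell count with miR-34 switched on is under 0.7 times the count with it off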). The following applies: A549 miR-34 inducible, Hoechst nuclei count, 48 h.
The nature of test [9]: MELAS cybrid and Rieske KO viability enhancers – cell-based, MELAS cybrids, Rieske KO mouse fibroblasts, CellTiter-Glo, primary screen (AID 1508586;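 active = mean z-score across replicates of 1.96 or higher in either the MELAS or the Rieske mutant cell line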;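 also: z relative to plate mean and SD of compound and empty wells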). The note with it: low glucose. Background: In ATP-based viability assays light output follows the ATP content of the culture.
Test [10] addresses NAD(+) hydrolase SARM1 (Homo sapiens) (UniProt Q6SZW1). Briefly: blocking NAD cleavage by SARM1 SAM-TIR – cell lysate, NAD-Glo luminescence (AID 1508614;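 active = compound whose remaining NAD level is above about 45 nM, limit read from the data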;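 also: higher remaining NAD means stronger inhibition of SARM1 NADase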). The note with it: SAM-TIR HEK293T lysate NADase, at 1 µM, stronger effect = higher value.
Test [11] concerns the target Mitogen-activated protein kinase 7 (Homo sapiens) (UniProt Q13164). Briefly: Gal4-ERK5 driven luciferase induction – cell-based, HTS, primary screen (AID 1508626;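 active = luciferase signal above three times the same-plate solvent-only control wells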;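 also: luciferase driven by Gal4-ERK5 fusion binding five Gal4 sites before minimal TATA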). The note with it: HeLa Gal4-ERK5 transactivation, 18 h, at 5 µM, stronger effect = higher value.
Test [12] in a line: galactose survival enhancers in mitochondrial complex I cybrids – cell-based, galactose medium, ATP luminescence, primary screen (AID 1645843;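 active = z-score of at least 1.8 in each of two replicates, scored against plate mean and spread of sample wells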;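 also: positive z means more ATP and so rescue of galactose-driven cybrid death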). The note with it: complex I mutant cybrid cells, 72 h, stronger effect = higher value.
The next test deals with F380Y. Briefly: BK channel mutant inhibitors and activators – cell-based, U2OS BacMam, thallium flux, beta subunits, selectivity assay, profiling panel (AID 1259406).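 Also: initial slope of Thallos dye fluorescence rise after thallium is added; log ratio against the mean of 0.3% DMSO vehicle wells on the same plate.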 The following applies: U2OS BacMam BK variants, at 30 µM.
A further test deals with F380Y/beta2Delta. The test is described as above. The note with it: U2OS BacMam BK variants, at 30 µM.
Test [13] addresses Calcium-activated potassium channel subunit alpha-1 (Homo sapiens) + Leucine-rich repeat-containing protein 26 (Homo sapiens) (UniProt Q12791+Q2I0M4). Described as above. The note with it: U2OS BacMam BK variants, F380Y/Slo1WT/gamma1, at 30 µM.
The test system of another test is R275C. Described as above. The note with it: U2OS BacMam BK variants, at 30 µM.
The test system of a further test is R275C/beta1. The test is described as above. The note with it: U2OS BacMam BK variants, at 30 µM.
In another test the test system is R275C/beta2Delta. Described as above. The note with it: U2OS BacMam BK variants, at 30 µM.
Test [14] in a line: EMT-state selective cytotoxicity in co-culture – imaging, PC-3E GFP, TEM4-18 mCherry, primary screen (AID 1345086;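 active = compounds killing one labelled cell type while sparing the other, by normalised counts and ratio limits, not self-fluorescent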;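 also: cells exposed to compound for 72 h before imaging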;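 as to red/green cell ratio (normalised): normalised mesenchymal count divided by normalised epithelial count so high means epithelial killing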). The following applies: PC-3E GFP / TEM4-18 mCherry co-culture, imaging cell counts, at 1 µM.
Where [15] appears, read: stronger effect = lower value, cell number ratio, induced over uninduced.
[16] abbreviates: measured here: relative caspase fold change +Dox/-Dox.
Setting [17] is: measured here: total cells with miR-34 induction, stronger effect = lower value.
The mark [18] stands for this setting: measured here: total cells without miR-34 induction.
The mark [19] stands for this setting: MELAS cybrid survival, CellTiter-Glo 48 h, stronger effect = higher value.
Where [20] appears, read: Rieske KO mouse fibroblast survival, CellTiter-Glo 72 h.

The viability is a read-out of living cells in per cent, often relative to untreated cells. What is called inhibition is the drop in the measured response relative to a control, in per cent.

Values joined by “and” are separate entries in the source; they are usually repeats but may differ in a detail not shown here. Identical values can stand only once. Active and inactive are the calls of the source.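 The calls were made as follows, unless noted: active = thallium flux through the channel raised or lowered by more than 3 SD from vehicle-only wells, actives on both sides; inactive = the rest.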

Chain of NAD(+) hydrolase SARM1 (Homo sapiens) (Q6SZW1 whole entry, looked up, the tested form may be a part): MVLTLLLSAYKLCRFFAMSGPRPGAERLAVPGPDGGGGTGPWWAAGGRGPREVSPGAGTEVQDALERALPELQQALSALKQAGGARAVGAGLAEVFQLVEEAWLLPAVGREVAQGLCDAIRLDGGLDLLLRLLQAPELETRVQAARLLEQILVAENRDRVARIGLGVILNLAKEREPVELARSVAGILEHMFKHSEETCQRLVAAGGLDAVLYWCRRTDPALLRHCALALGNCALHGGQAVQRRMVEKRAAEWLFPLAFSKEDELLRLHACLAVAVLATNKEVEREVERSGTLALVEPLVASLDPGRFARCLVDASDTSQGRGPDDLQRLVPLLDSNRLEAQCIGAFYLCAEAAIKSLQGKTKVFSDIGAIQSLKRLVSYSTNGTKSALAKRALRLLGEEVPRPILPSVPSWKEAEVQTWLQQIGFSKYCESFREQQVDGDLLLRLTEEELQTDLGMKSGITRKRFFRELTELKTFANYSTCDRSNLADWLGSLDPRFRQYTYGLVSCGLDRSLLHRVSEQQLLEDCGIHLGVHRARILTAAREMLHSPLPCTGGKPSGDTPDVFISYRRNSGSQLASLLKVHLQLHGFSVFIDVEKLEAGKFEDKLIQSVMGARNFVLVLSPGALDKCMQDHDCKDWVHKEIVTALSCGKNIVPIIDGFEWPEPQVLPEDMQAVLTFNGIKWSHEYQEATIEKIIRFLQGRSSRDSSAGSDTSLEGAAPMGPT
Chain of Mitogen-activated protein kinase 7 (Homo sapiens) (Q13164 whole entry, looked up, the tested form may be a part): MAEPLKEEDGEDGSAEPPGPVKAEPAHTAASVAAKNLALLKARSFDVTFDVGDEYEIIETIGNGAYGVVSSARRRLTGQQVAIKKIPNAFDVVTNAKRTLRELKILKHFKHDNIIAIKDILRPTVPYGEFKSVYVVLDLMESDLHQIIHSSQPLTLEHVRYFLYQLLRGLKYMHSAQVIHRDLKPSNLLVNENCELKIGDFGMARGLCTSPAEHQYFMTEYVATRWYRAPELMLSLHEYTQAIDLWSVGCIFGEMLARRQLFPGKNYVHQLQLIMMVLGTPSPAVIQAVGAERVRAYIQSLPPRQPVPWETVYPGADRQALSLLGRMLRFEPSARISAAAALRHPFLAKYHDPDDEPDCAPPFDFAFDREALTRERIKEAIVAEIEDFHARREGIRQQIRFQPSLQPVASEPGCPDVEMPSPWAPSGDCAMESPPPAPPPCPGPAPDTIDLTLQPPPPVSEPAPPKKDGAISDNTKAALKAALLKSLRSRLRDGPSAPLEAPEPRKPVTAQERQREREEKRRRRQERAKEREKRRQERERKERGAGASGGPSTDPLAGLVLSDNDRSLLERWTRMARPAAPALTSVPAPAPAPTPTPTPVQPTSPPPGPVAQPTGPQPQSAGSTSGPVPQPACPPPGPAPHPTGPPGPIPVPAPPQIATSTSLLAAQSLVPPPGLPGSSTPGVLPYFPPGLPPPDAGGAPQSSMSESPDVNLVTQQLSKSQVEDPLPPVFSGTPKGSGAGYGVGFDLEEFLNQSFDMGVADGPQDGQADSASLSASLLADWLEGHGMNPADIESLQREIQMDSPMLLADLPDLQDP
Chain of Calcium-activated potassium channel subunit alpha-1 (Homo sapiens) + Leucine-rich repeat-containing protein 26 (Homo sapiens) (Q2I0M4 whole entry, looked up, one chain of several): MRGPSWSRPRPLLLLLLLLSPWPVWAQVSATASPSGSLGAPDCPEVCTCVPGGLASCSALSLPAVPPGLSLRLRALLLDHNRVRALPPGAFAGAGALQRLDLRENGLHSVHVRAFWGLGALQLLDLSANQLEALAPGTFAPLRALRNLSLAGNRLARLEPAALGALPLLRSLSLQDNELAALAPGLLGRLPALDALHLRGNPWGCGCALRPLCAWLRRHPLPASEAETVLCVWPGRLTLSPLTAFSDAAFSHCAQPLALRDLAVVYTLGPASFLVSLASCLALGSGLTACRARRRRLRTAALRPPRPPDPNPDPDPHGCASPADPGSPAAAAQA

In the case of `CC[C@H](C)C(=O)O[C@H]1CCC=C2C=C[C@H](C)[C@H](CC[C@@H]3C[C@@H](O)CC(=O)O3)[C@H]21`, the parasite load remaining in [1] is 95.7% (inactive) and 85.1% (inactive). For the same compound, the viability in test [1] is 67.9% and 134%. The fluorescence ratio in test [2] is 0.91 (inactive); in [5], 0.89 (inactive). The inhibition was 0.66% (inactive) in [3], 1.97% (inactive) in test [4] and -1.06% (inactive) in test [6]. The mean signal in test [7] is 242 (inactive). In addition, the fold change in test [8] (setting [15]) was 0.923 (inactive) and 1.16 (inactive) and 1.1 (inactive); in test [8] (setting [16]) it was 1.44 and 0.292 and 0.944. Further, the cell count in test [8] (setting [17]) is 2090 and 1930 and 4610; in [8] (setting [18]) it was 2270 and 1660 and 4180. Besides, the z-score in test [9] (setting [19]) is 0.801 (inactive) and -1.19 (inactive); in test [9] (setting [20]) it was 0.000262 and -0.468; in test [12], -0.615 (inactive) and -0.575 (inactive) and 0.1 (inactive). In test [10], the remaining NAD is 10 nM (inactive). Besides, the luciferase signal in test [11] was 24 AU (inactive).

As to `C[C@H](CCC(=O)O)[C@H]1CC[C@H]2[C@@H]3[C@@H](O)C[C@@H]4C[C@H](O)CC[C@]4(C)[C@H]3CC[C@]12C`, the parasite load remaining in test [1] was 52.5% (inactive) and 128% (inactive). The viability in [1] is 109% and 101%. Also, the values for the fluorescence ratio in test [2] and in [5] were 0.99 (inactive) and 0.97 (inactive), respectively. For the same compound, the inhibition in test [3] is -1.36% (inactive); in test [4] it was 1.81% (inactive); in test [6], -17.2% (inactive). Further, the fold change in [8] (setting [15]) was 1 (inactive) and 0.854 (inactive); in test [8] (setting [16]) it was 1.43 and 1.31. Besides, the cell count in test [8] (setting [17]) is 10300 and 8440; in [8] (setting [18]), 10300 and 9880. Moreover, the z-score is -0.323 (inactive) in [9] (setting [19]), -0.919 in test [9] (setting [20]) and -0.425 (inactive) in [12]. Also, the remaining NAD in test [10] is 10 nM (inactive). Further, in test [11], the luciferase signal was 36 AU (inactive). The log fold change Tl+ flux in the test with F380Y was 0.0594 (inactive); with F380Y/beta2Delta, 0.0428 (inactive); in test [13], 0.00339 (inactive); in the test with R275C, 0.0817 (inactive); with R275C/beta1 it was 0.198 (active); with R275C/beta2Delta, 0.142 (active).

`CCCC1O[C@@H]2C[C@H]3[C@@H]4CCC5=CC(=O)C=C[C@]5(C)[C@H]4[C@@H](O)C[C@]3(C)[C@]2(C(=O)CO)O1` (stereo not given in full): the parasite load remaining in test [1] was 14% (inactive) and 67.2% (inactive) and 78.7% (inactive). Further, in [1], the viability is 116% and 115% and 75.3%. Further, the fluorescence ratio in test [2] is 1.05 (inactive); in test [5] it was 0.99 (inactive). The inhibition was -1.36% (inactive) in [3], 1.05% (inactive) in [4] and -12.1% (inactive) in [6]. In addition, the z-score was -0.382 (inactive) in test [9] (setting [19]) and -0.0716 in test [9] (setting [20]). In addition, the remaining NAD in test [10] was 10 nM (inactive). Moreover, in test [11], the luciferase signal is 96 AU (inactive). In addition, the log fold change Tl+ flux with F380Y was 0.198 (active); with F380Y/beta2Delta it was 0.159 (active); in [13] it was 0.0553 (inactive); in the test with R275C it was 0.0776 (inactive); in the test with R275C/beta1 it was 0.133 (active); in the test on R275C/beta2Delta it was 0.115 (active).

For `COC(=O)c1cc(=O)c(O)c2c(O)c(O)ccc2c1`, in [6], the inhibition is -4.56% (inactive). Further, the red/green cell ratio (normalised) in test [14] (actives lie on both sides, counts scaled to control wells, 1 = unselective) is 0.88 (inactive). Also, the figures for the normalised cell number in [14] (measured here: epithelial PC-3E GFP cell survival) and in [14] (measured here: mesenchymal TEM4-18 mCherry cell survival) were 1.21 and 1.06, respectively.
